Experimental findings from PubChem BioAssay (NCATS) are described below.

Test [1] can be described thus: qHTS for Inhibitors of the Functional Ribonucleoprotein Complex (vRNP) of Lassa (LASV) Arenavirus: LASV Primary Screen - GLuc reporter signal (AID 1347082; calls by dose curve; tested in HEK293 reporter line; also: nearly all actives have a fitted effect of over 60% in size; as to activity change, negative = inhibition: series mostly up to about 57 µM).
The nature of test [2]: qHTS for Inhibitors of the Functional Ribonucleoprotein Complex (vRNP) of Lassa (LASV) Arenavirus: Viability assay - alamar blue signal for LASV Primary Screen (AID 1347083; calls by dose curve; tested in HEK293 reporter line; also: nearly all actives have a fitted effect of over 80% in size; as to activity change, negative = reduced viability: series mostly up to about 57 µM). Background: qHTS replaces the single test concentration by a dilution series.
Test [3] in a line: qHTS for Inhibitors of the Functional Ribonucleoprotein Complex (vRNP) of Lymphocytic Choriomeningitis Arenaviruses (LCMV): Viability assay - alamar blue signal for LCMV Primary Screen (AID 1347085; calls by dose curve; tested in HEK293 reporter line; also: nearly all actives have a fitted effect of over 80% in size; as to activity change, negative = lower viability: series mostly up to about 57 µM).
For test [4], the target named is Nucleoprotein (Lymphocytic choriomeningitis virus (strain Armstrong)) (UniProt P09992). Nature of the test: qHTS for Inhibitors of the Functional Ribonucleoprotein Complex (vRNP) of Lymphocytic Choriomeningitis Arenaviruses (LCMV): LCMV Primary Screen - GLuc reporter signal (AID 1347086). Also: nearly all actives have a fitted effect of over 70% in size. As to activity change, negative = inhibition: series mostly up to about 57 µM.
Sequence of Nucleoprotein (Lymphocytic choriomeningitis virus (strain Armstrong)) (P09992 whole entry, looked up): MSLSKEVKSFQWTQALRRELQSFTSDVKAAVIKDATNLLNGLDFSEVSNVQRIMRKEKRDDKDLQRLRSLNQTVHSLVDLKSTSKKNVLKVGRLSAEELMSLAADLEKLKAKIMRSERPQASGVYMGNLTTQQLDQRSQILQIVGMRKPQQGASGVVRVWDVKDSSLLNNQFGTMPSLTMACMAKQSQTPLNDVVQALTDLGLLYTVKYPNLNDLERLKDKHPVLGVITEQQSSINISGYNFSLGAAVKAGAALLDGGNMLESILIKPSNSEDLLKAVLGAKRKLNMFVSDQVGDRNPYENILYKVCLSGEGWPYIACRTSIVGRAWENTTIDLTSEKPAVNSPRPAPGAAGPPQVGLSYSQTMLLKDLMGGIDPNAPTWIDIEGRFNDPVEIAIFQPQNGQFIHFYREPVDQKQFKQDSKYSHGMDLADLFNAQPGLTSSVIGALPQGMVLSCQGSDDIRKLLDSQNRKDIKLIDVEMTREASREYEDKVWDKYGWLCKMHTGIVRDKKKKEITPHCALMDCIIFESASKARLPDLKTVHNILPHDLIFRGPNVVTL

Results filed as inconclusive are left out. Unmarked numbers belong to inactive results. Active and inactive are the calls of the source. Unless noted, calls follow the shape of the full dose curve.
% is scaled to controls: 0 for no effect and ±100 for the full control effect; potency is read from the fitted curve at half-maximal effect.

For `CC(=O)Oc1ccc2c(=O)c(-c3ccccc3)c(C)oc2c1`, the Potency result in test [1], in test [2], in test [3] and in test [4] was “inactive” in each case.

Consider `COc1cc(/C=C2/C(=O)Nc3ccccc32)cc(OC)c1O`, for which the Potency entry in test [1], in test [2], in test [3] and in test [4] was “inactive” throughout.

Turning to `COc1c(C(=O)/C=C/c2ccccc2)ccc2c1C=CC(C)(C)O2`, the Potency entry in test [1], in test [2], in test [3] and in test [4] was “inactive” in each case.

Regarding `O=C(/C=C/c1ccc(O)cc1)OCc1occc(=O)c1O[C@@H]1OC(CO)[C@@H](O)[C@H](O)[C@@H]1O` (stereo not given in full), the Potency entry in test [1], in test [2], in test [3] and in test [4] was “inactive” in each case.

Turning to `COC(=O)c1c(C)cc(O)c(C=O)c1O`, the Potency result in test [1], in test [2], in test [3] and in test [4] was “inactive” throughout.

`COc1c(C)c2c(c(O)c1CC=C(C)CCC(=O)OCCN1CCOCC1)C(=O)OC2`: the Potency in test [1] was 6.11 µM (active); in test [2], 6.85 µM (active); in test [3], 12.2 µM (active); in test [4], 6.11 µM (active).

On to `C[C@@H]1C2C[C@@]34COC(=O)C3=CC=C[C@H]4[C@@]13C[C@H](c1ccoc1)O[C@@H]3O2`, for which the Potency entry in test [1], in test [2], in test [3] and in test [4] was “inactive” each time.

Take `CCCCCCCCCC(=O)OCC`: the Potency result in test [1], in test [2], in test [3] and in test [4] was “inactive” in each case.

On to `CCCCC[C@H](O)/C=C/C=C\C/C=C\C=C\[C@@H](O)CCCC(=O)O`, for which the results for the activity change, negative = inhibition in test [1] and in test [4] were 2.34% [at 0.757 µM] and 18.8% [at 0.757 µM], respectively. Moreover, in test [2], the activity change, negative = reduced viability was 18.4% [at 0.757 µM]. In test [3], the activity change, negative = lower viability is 2.14% [at 0.757 µM].

On to `NC1=N[C@H](O)[C@H]2C3O[C@]4(O)O[C@H](C(O)[C@@]2(N1)[C@@H]4O)C3(O)CO` (stereo not given in full), for which the Potency result in test [1], in test [2], in test [3] and in test [4] was “inactive” throughout.

As to `COCCOCCOCCOC`, the Potency result in test [1], in test [2], in test [3] and in test [4] was “inactive” throughout.

For `CCCCCCCCC1CCC(=O)O1` (stereo not given), the Potency entry in test [1], in test [2], in test [3] and in test [4] was “inactive” throughout.

`Cc1cccc2c3c(ccc12)C1=C(C(=O)C3=O)[C@@H](C)CO1`: the Potency result in test [1], in test [2], in test [3] and in test [4] was “inactive” each time.

For `O=C1CC(c2ccc(O[C@@H]3OC(CO)[C@@H](O)C(O)C3O)cc2)Oc2cc(O)ccc21` (stereo not given in full), the Potency entry in test [1], in test [2], in test [3] and in test [4] was “inactive” each time.

For `CC1=CC(=O)OC2CC3OC4C[C@@H](C)C5OC6CC7O[C@]8(C)C/C=C\C9OC%10CC%11OC(CC(C)CO)CC(O)[C@]%11(C)OC%10CC9OC8C[C@]7(C)O[C@]6(C)CCC5OC4C[C@]3(C)OC12` (stereo not given in full), the Potency result in test [1], in test [2], in test [3] and in test [4] was “inactive” in each case.

As for `O=C1c2ccccc2C(=O)c2c(O)c(O)cc(O)c21`, the Potency entry in test [1], in test [2], in test [3] and in test [4] was “inactive” in each case.

For `O=C(O)C1=CO[C@@H](O[C@@H]2O[C@H](CO)[C@H](O)[C@H](O)[C@H]2O)[C@@H]2C(CO)=CC[C@H]12`, the Potency entry in test [1], in test [2], in test [3] and in test [4] was “inactive” each time.

As for `C/C(=C\COc1ccc2ccc(=O)oc2c1)CC[C@@H](O)C(C)(C)O`, the Potency result in test [1], in test [2], in test [3] and in test [4] was “inactive” each time.

For `CC(=O)c1c(O)cc(O)cc1O`, the Potency result in test [1], in test [2], in test [3] and in test [4] was “inactive” in each case.

For `COc1cc(=O)n(C)c2c(OCC3OC(C)(C)OC3(C)C)cccc12` (stereo not given), the Potency entry in test [1], in test [2], in test [3] and in test [4] was “inactive” throughout.

For `C[C@@H]1CCCCCCCCCCC1=O`, the Potency result in test [1], in test [2], in test [3] and in test [4] was “inactive” each time.

Take `CC1(C)CCC[C@]2(C)[C@H]3Cc4cc(O)ccc4O[C@]3(C)CC[C@@H]12`: the Potency entry in test [1], in test [2], in test [3] and in test [4] was “inactive” throughout.

Take `CCc1ccc(C=C2SC(=S)NC2=O)cc1`: the Potency result in test [1], in test [2], in test [3] and in test [4] was “inactive” throughout.

With `C/C=C1\NC(=O)[C@H](C)NC(=O)[C@@H](NC(=O)[C@H](Cc2ccc(O)cc2)NC(=O)[C@@H](NC(=O)/C(C)=C/C)C(C)C)[C@@H](C)OC(=O)[C@H](CC(C)C)NC(=O)[C@@H](CCC(=O)O)NC1=O`, the Potency result in test [1], in test [2], in test [3] and in test [4] was “inactive” throughout.

On to `CC1CCC2C(C)C3C(CC4[C@@H]5CC=C6C[C@@H](O)CC[C@]6(C)C5CC[C@]34C)N2C1` (stereo not given in full), for which the Potency result in test [1], in test [2], in test [3] and in test [4] was “inactive” throughout.

As to `O[C@@H]1COC2[C@@H](O)CO[C@@H]21` (stereo not given in full), the Potency result in test [1], in test [2], in test [3] and in test [4] was “inactive” each time.

Regarding `CC(C)(C)c1ccccc1`, the Potency result in test [1], in test [2], in test [3] and in test [4] was “inactive” each time.

`O=C(CO)c1c[nH]c2ccccc12`: the Potency entry in test [1], in test [2], in test [3] and in test [4] was “inactive” in each case.

For the compound `NC(=S)c1ccc[n+]([C@@H]2O[C@@H](COP(=O)([O-])OP(=O)(O)OC[C@H]3O[C@@H](n4cnc5c(N)ncnc54)[C@H](OP(=O)(O)O)[C@@H]3O)C(O)C2O)c1` (stereo not given in full), the Potency entry in test [1], in test [2], in test [3] and in test [4] was “inactive” in each case.

On to `O=C(C=CC=Cc1ccc2c(c1)OCO2)N1CCCCC1`, for which the Potency entry in test [1], in test [2], in test [3] and in test [4] was “inactive” each time.
